# Source: PMC4336329 (PLoS ONE, 2015)
# Hit rate of the full screen: of about 310,000 compounds, about 14,000 (4.5%) showed an effect of 50% or more. The effect is printed as a negative number. For the sample, strong results were picked, then their nearest neighbours and some compounds at random.
# Target: human ether-à-go-go-related gene (hERG) potassium channel (human, UniProt Q12809)
# Test: primary screen, population patch clamp on CHO cells stably expressing hERG; higher = less effect of the substance
# 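Note: peak tail current of the secondary pulse compared with the same well before compound.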
# Sequence of human ether-à-go-go-related gene (hERG) potassium channel (Q12809 whole entry, looked up): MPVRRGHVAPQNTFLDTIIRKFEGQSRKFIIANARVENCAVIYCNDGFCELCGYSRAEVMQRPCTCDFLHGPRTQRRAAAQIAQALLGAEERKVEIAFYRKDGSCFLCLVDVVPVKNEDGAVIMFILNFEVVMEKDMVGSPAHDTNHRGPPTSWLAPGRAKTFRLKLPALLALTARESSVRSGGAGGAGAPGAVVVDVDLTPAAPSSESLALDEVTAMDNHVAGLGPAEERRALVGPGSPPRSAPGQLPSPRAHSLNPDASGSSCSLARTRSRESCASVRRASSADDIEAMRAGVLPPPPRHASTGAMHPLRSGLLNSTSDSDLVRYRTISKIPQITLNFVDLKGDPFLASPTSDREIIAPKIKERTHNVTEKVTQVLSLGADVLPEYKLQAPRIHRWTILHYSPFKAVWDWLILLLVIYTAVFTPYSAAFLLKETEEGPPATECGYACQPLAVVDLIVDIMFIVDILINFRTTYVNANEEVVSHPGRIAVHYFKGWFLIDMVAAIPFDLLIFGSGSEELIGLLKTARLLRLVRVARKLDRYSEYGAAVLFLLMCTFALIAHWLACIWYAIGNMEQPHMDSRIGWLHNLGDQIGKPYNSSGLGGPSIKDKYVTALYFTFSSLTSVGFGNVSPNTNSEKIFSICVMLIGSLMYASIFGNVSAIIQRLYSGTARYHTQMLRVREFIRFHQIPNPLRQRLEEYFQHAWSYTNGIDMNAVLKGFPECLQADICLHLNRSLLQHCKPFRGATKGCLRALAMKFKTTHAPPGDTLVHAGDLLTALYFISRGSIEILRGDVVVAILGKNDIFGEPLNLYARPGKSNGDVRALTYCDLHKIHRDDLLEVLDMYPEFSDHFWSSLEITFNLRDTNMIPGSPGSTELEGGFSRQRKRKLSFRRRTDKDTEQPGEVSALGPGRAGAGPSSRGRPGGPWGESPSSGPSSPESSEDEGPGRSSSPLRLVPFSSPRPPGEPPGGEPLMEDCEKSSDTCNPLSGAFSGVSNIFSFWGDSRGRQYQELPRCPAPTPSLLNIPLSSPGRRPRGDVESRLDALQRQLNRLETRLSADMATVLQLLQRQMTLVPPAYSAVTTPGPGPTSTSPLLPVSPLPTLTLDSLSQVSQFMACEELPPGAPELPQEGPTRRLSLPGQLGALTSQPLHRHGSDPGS
row,Compound,"hERG current change (%, negative = inhibition) at 10uM"
1,Cc1ccccc1NC(=O)c1ccc(N/N=C/c2ccccc2O)c([N+](=O)[O-])c1,9.72%
2,O=C(OCC(=O)c1ccc(Cl)cc1Cl)c1cnccn1,-58.3%
3,COc1ccc(NC(=O)N2CCN(c3ccc([N+](=O)[O-])cc3)CC2)cc1OC,-73.2%
4,CCCn1c(N)c(N(CCOC)C(=O)c2cc(C)cc(C)c2)c(=O)[nH]c1=O,16.4%
5,Cc1ccc(-c2cc(C(=O)N3CCN(c4ncccn4)CC3)c3ccccc3n2)cc1,-40.9%
6,O=C(CCNC(=O)c1ccc([N+](=O)[O-])cc1)NCCc1ccc(Cl)cc1,-40.4%
7,CC(C)(C)NC(=O)CN(CCN1CCOCC1)C(=O)CNS(=O)(=O)c1ccccc1,19.4%
8,C=CCn1c(SCn2nnc3ccccc3c2=O)nnc1C1CCCCC1,-14.1%
9,O=C(Nc1ccc([N+](=O)[O-])cc1)Nc1ccc2c(c1)OCCO2,24.6%
10,CCN(CC)C(=O)CSc1nc2ccsc2c(=O)n1CCCC(=O)NCCc1ccc(S(N)(=O)=O)cc1,24.7%
11,CN1CCN(c2nc(Nc3ccc(O)cc3)nc3ccccc23)CC1.Cl,-34.9%
12,N#Cc1ccccc1S(=O)(=O)N1CCN(C(=O)c2cn(-c3ccccc3)nc2-c2cccnc2)CC1,-48%
13,N/C(=N\OC(=O)Cc1ccc([N+](=O)[O-])cc1)c1ccc([N+](=O)[O-])cc1,-24.4%
14,OCc1csc(=Nc2ccccc2)n1-c1ccccc1,0.29%
15,Cc1ccc(NC(=O)/C(=C/c2ccncc2)NC(=O)c2ccccc2)cc1,-9.82%
16,O=C(NCCCN1CCOCC1)c1ccccc1NS(=O)(=O)c1ccc(Br)cc1,-56.1%
17,CCN1CCN(CC(=O)Nc2sc3c(c2C#N)CCC3)CC1,-18.1%
18,CCN1CCN(c2ccc(S(=O)(=O)N3CCCCC3)cc2NC(=O)Cc2ccc(Cl)c(Cl)c2)CC1,-48.5%
19,Cn1cnc([N+](=O)[O-])c1Sc1ccc(Br)cc1,-20%
20,COc1cccc(CC2(CO)CCCN(Cc3cn[nH]c3C3CCCCC3)C2)c1 (stereo not shown),-45.1%
21,COCCC(=O)N1CCC(n2nccc2NC(=O)c2ccccc2C)CC1,12.6%
22,CC(C(=O)Nc1ccc(Br)cc1C(=O)c1ccccc1)N1CCCCC1 (stereo not shown),-24.8%

row,Compound,"hERG current change (%, negative = inhibition) at 10uM"
1,CCOC(=O)CN(C(=O)COc1nc(-c2ccccc2)cc(C)c1C#N)c1ccc(F)cc1,1.18%
2,O=C(Nc1cccc([N+](=O)[O-])c1)C1CCN(C(=O)Cc2ccccc2)CC1,-43.3%
3,COc1cccc(NC(=O)Nc2c(C)n(C)n(-c3ccccc3)c2=O)c1,3.91%
4,Cc1ccc2nc(SCC(=O)N3CCN(c4ccccc4)CC3)nc(=O)n2c1,-47.5%
5,Oc1ccc2ccccc2c1C=Nc1ccc(N2CCOCC2)cc1,3.04%
6,N/C(CS(=O)(=O)c1ccc(F)cc1)=N\O,11.8%
7,O=C(COc1ccc(S(=O)(=O)N2CCOCC2)cc1)N1CCc2ccccc2C1,-55.9%
8,C=CCn1c(SCC(=O)Nc2c(C)n(C)n(-c3ccccc3)c2=O)nc2ccccc2c1=O,-32.9%
9,Cl.OC(CNCc1ccc(-c2ccccc2)cc1)c1ccccc1 (stereo not shown),-16.1%
10,Cc1ccc2nc(SCC(=O)NC3CCCCC3)nc(=O)n2c1,-14.5%
11,CCOC(=O)c1ccc(NC(=S)N(CCCN2CCCCCC2)Cc2ccco2)cc1,-73.7%
12,CC(=O)Nc1ccc(S(=O)(=O)N(C)CC(=O)OCC(=O)N(C)C2CCS(=O)(=O)C2)cc1 (stereo not shown),18.8%
13,CC1(C)CC(=O)c2c(O)c(-c3ccccc3)c(=O)n(-c3ccccc3)c2C1,-6.83%
14,CC(=O)Nc1ccc(NC(=O)c2c(-c3ccccc3Cl)noc2C)cc1,5.89%
15,CC1CN(c2nc3c(c(=O)n(Cc4ccc(Cl)c(Cl)c4)c(=O)n3C)n2C)CC(C)O1 (stereo not shown),-35.7%
16,COc1ccc(-c2nc(CS(=O)CC(=O)NCc3cccnc3)c(C)o2)cc1OC (stereo not shown),-2.9%
17,COCCCn1c(C)csc1=Nc1cccnc1,4.68%
18,CCOC(=O)C1(CC2CC2)CCN(Cc2cnc(N(C)C)s2)CC1,-22.1%
19,Cn1cc(CN2CCC(CO)CC2)c(-c2ccc(Oc3ccccc3)cc2)n1,-67.5%
20,CCC(C)C1Nc2ccc(C(=O)NCCc3ccc(OC)c(OC)c3)cc2NC1=O (stereo not shown),20.4%
21,O=C(OCc1ccc([N+](=O)[O-])cc1)C1CCN(S(=O)(=O)c2ccccc2)CC1,-37.3%
22,O=C(c1ccc(CS(=O)c2ccccc2Cl)o1)N1CCN(c2ccccc2)CC1 (stereo not shown),-38.2%

row,Compound,"hERG current change (%, negative = inhibition) at 10uM"
1,CN(c1ccc(OCC(=O)NCc2cccnc2)cc1)S(=O)(=O)c1ccc(Cl)cc1,-58.4%
2,O=C(CN1CCN(S(=O)(=O)c2ccccc2F)CC1)Nc1ccccc1C(=O)c1ccccc1,-22.8%
3,Cc1cc2c(c(=O)n1CCN(C)C)C(c1ccc(Br)cc1)C(C#N)=C(N)O2 (stereo not shown),-58.5%
4,Fc1ccccc1N1CCN(CCCc2ccccc2)CC1,-64.7%
5,CCCN(CC(=O)Nc1ccccc1C)C(=O)c1ccc(N2CCCCC2)c([N+](=O)[O-])c1,-43.7%
6,COC(=O)c1[nH]c2ccccc2c1NC(=O)CN1CCN(C/C=C/c2ccccc2)CC1,-76.4%
7,CCOC(=O)C1CCN(S(=O)(=O)CCNC(=O)c2ccccc2)CC1,-2.78%
8,CCOc1ccccc1NC(=O)CN1CCC(NC(=O)c2ccccc2C)CC1,-59.4%
9,Cc1ccc2nc(NC(=O)Cn3nc(C)c([N+](=O)[O-])c3C)sc2c1,-23.5%
10,CCCC(=O)Nc1ccc2nc(SCC(=O)N3CCCC3)sc2c1,2.52%
11,COc1ccc(Cl)cc1NC(=O)C(C)N1CCc2ccccc21 (stereo not shown),23.9%
12,Cc1cc(C)nc(NC(=O)c2ccc([N+](=O)[O-])c(C)c2)n1,7.43%
13,CCOc1ccc(Nc2cc(C)nc3c(C)cccc23)cc1,-45.6%
14,N#CCCOC1(C#CCN2CCCC2)CCCCC1,19.6%
15,CCCCc1ccc(S(=O)(=O)N2CCN(C(=O)c3ccco3)CC2)cc1,-66.5%
16,O=C(COC(=O)C1CCN(S(=O)(=O)c2cc([N+](=O)[O-])ccc2Cl)CC1)Nc1ncc(Cl)cc1Cl,-57.6%
17,C#CCOCCOCCOCCNc1nc(N2CCN(C(=O)Cn3cc(CC(C)O)nn3)CC2)nc(N2CCN(C(=O)Cn3cc(CC(C)O)nn3)CC2)n1 (stereo not shown),-7.58%
18,COCC1CCN(Cc2cn(C)nc2-c2cccc(Cl)c2)C1 (stereo not shown),-2.21%
19,COc1ccccc1C(=O)Nc1ccnn1C1CCN(C(=O)c2ccoc2C)CC1,-62.9%
20,O=C(N/C(=C\c1ccc(Br)cc1)C(=O)N1CCOCC1)c1ccc([N+](=O)[O-])cc1,-75.5%
21,O=C(NCCN1CCc2ccccc2C1)Nc1ccc([N+](=O)[O-])cc1,-70.1%
22,COc1ccc(-c2cc3nc(C)c(CCC(=O)NC(C)CCc4ccco4)c(C)n3n2)c(OC)c1 (stereo not shown),-62%

row,Compound,"hERG current change (%, negative = inhibition) at 10uM"
1,O=C(CSc1nnc(-c2ccccc2)c(-c2ccccc2)n1)NC1CCS(=O)(=O)C1 (stereo not shown),17.3%
2,Cc1ccc(NC(=O)c2cc(S(=O)(=O)N3CCCCC3)ccc2N2CCOCC2)cc1F,-13.9%
3,Cc1ccc(S(=O)(=O)C2(C(=O)N3CCCCCC3)CC2)cc1,-11.6%
4,CCOC(=O)c1ccc2c(c1)n(CCCS(=O)(=O)[O-])c(/C=C/c1ccc(Cl)cc1)[n+]2CC,-23.1%
5,COc1cc(/C=C/CN2CCN(CCC(C)C)C(CCO)C2)ccc1O (stereo not shown),23%
6,O=C(COC(=O)c1ccc2c(c1)OCO2)Nc1ccccc1F,11.8%
7,COc1ccc(C2C(C#N)=C(N)Oc3c2c(C)nn3-c2ccccc2)cc1Cn1nc(C)c([N+](=O)[O-])c1C (stereo not shown),-4.96%
8,COc1ccc(C(=O)NCC(=O)N/N=C/c2ccco2)cc1OC,25.9%
9,O=C(c1ccc(C(F)(F)F)cc1)C1CCCN(C(=O)CCc2ccncc2)C1 (stereo not shown),-59.4%
10,O=S(=O)(c1cccc(F)c1)N1CCN(C(=S)NCc2ccccc2)CC1,-0.89%
11,O=C(c1ccc(Oc2ccc([N+](=O)[O-])cc2)cc1)N1CCCCCC1,-25.5%
12,Cc1cccc(N(C(=O)c2nsc(Cl)c2Cl)C(C(=O)NC2CCCC2)c2ccc(O)cc2)c1 (stereo not shown),-2.24%
13,COc1ccccc1NC(=O)CSc1nnc(-c2ccoc2C)n1C,-1.59%
14,CC1CCN(C(=O)CSc2nc(=O)n3ccccc3n2)CC1,8.67%
15,C#Cc1ccc([C@@H]2C=C(C(=O)NCc3ccccc3)O[C@H](OCc3ccc(CO)cc3)C2)cc1,6.15%
16,CC(C)NC(=O)C1CCN(Cc2cnn(-c3ccccc3)c2-n2cccc2)CC1,-8.99%
17,C=CCNc1nc(N2CCOCC2)c(C#N)c2c1CN(C)CC2,-14.1%
18,Cc1ccc(-n2ncc3c(NCc4ccccn4)ncnc32)c(C)c1,-7.46%
19,COc1ccc(NC(=O)COC(=O)c2ccccc2SCC(=O)N2CCCC2)cc1,-53.9%
20,C=CCn1c(SCC(=O)OCC)nc2cc(C(=O)NCc3ccco3)ccc2c1=O,-17.6%
21,CCOc1ccc(N2CC(C(=O)NC3CCCC3)CC2=O)cc1 (stereo not shown),2.11%
22,CC(C)Oc1ccc(C(=O)OCC(=O)N2CCCc3ccccc32)cc1,6.85%
